According to PubChem BioAssay AID463173 (ICCB-Longwood Screening Facility, Harvard Medical School, 2010):
Among all 52,000 compounds or so, about 1,700 (3.3%) were called active. The full list was thinned out, with actives kept by preference. Unmarked numbers belong to inactive results. Rule as the data show it: active = survival mostly below about 52% (no sharp cut-off); inactive = mostly above about 56%.

tested on: Wild type; test: S. aureus survival, RN4220 and DeltatarO strains – OD600, teichoic acid synthesis inhibitors, primary screen (AID 463173); details: S. aureus RN4220 wild type/DeltatarO growth, OD600, 18 h, active compounds read low, screened at 18.75 µg/mL (by protocol)

SMILES | survival
COc1ccc(F)cc1S(=O)(=O)NCC(c1ccco1)S(=O)(=O)c1cccs1 (centres undefined) | 81%
COc1ccccc1Nc1nc(-c2ccccc2F)nc2ccccc12 | 73%
CNc1nc(OCC#N)nc(N2CCCCC2)n1 | 119%
CCOc1ccc(CNC(=O)CCC(=O)N2Cc3ccccc3Oc3ncccc32)cc1 | 0% (active)
Cc1noc(C)c1S(=O)(=O)N1CCC(C(=O)N2CCN(c3ccccc3)CC2)CC1 | 128%
CC(C)(C)c1ccc(C2Sc3ccccc3NC3=C2C(=O)c2ccccc23)cc1 (centres undefined) | 82%
COc1ccc(-c2nn3c(-c4ccc(C)cc4)nnc3c3ccccc23)cc1 | 70%
COc1ccc(CNC(=O)c2cccc(N3CCCS3(=O)=O)c2)cc1OC | 63%
CCOCCCNC(=O)c1ccc(-c2nc(CS(=O)(=O)c3ccccc3)c(C)o2)cc1 | 87%
CCOC(=O)c1cc2sccc2n1CC(=O)NC(C)C | 100%
O=C(NCc1ccccc1)c1cc2ccc3cccnc3c2[nH]1 | 73%
CC(=O)c1cccc(Nc2c3c(nc4nc(-c5cccs5)nn24)CCCC3)c1 | 76%
Cc1cc(C)cc(Nc2cc(C(=O)NCCCN(C)C3CCCCC3)c3ccccc3n2)c1 | 26% (active)
COC(=O)CSc1nc(N)c(C#N)c(-c2ccccc2)c1C#N | 112%
COc1ccc(CNC(=O)c2cccn2-c2nnc(N3CCCCC3)s2)c(OC)c1 | -2% (active)
COc1nc(-c2ccccc2)ccc1-c1noc(-c2ccccc2Br)n1 | -2% (active)
COc1ccc(Br)cc1[C@@H]1Nc2ccc(C(=O)O)cc2[C@@H]2C=CC[C@@H]21 | 65%
Cc1oc2ccc(O)c(CN3CCN(C)CC3)c2c1C(=O)Nc1cccc(C(F)(F)F)c1 | 92%
Cc1cccc(C(=O)Nc2cccc(OCc3cc(=O)n4ccccc4n3)c2)c1 | 72%
CCCC(=O)Nc1ccc(NC(=O)c2sc3ccccc3c2Cl)cc1 | 128%
Cc1ccc(Cl)cc1NC(=O)c1cc(-c2ccc3c(c2)OCCO3)on1 | 67%
Cc1nc2c(C(=O)NCc3ccccc3)c[nH]n2c(=O)c1Cc1ccccc1Cl | 22%
CC1CCN(c2nc3ccccc3nc2SCC(=O)Nc2ccccc2C(C)C)CC1 | -16% (active)
COC(=O)C1(C)NC(c2ccccc2C)C2C(=O)N(C)C(=O)C21 (centres undefined) | 98%
O=C(/C=C/c1ccc(Cl)cc1)N1CCC(c2nc3ccccc3o2)CC1 | 120%

SMILES | survival
COc1ccc(-n2c(=O)c3ccccc3n(Cc3cccc(C)c3)c2=O)cc1 | 75%
COc1ccc(CCNS(=O)(=O)c2cc(-c3onc(C)c3C)ccc2OC)cc1OC | -3% (active)
COc1cccc(CN2C(=O)c3ccccc3Sc3ccc(C(=O)OCc4ccco4)cc32)c1 | 72%
CCOCCCn1c(SCC(=O)OCC)nc2c(sc3ccccc32)c1=O | 136%
COc1ccc(-c2noc(CC(=O)N(C)c3ccccc3F)n2)cc1 | 84%
COCCCNC(=O)c1ccc2nc(CCc3ccccc3)oc2c1 | 88%
Cc1nc2ccc(S(=O)(=O)NC(C(=O)NCc3ccccc3Cl)C(C)C)cc2s1 (centres undefined) | 85%
Cc1ccc(Nc2ncnc3c2nc2n3CCCC2)c(Br)c1 | 111%
Cc1cccc(N2CCN(C(=O)C3CCN(Cc4nc(-c5ccc(Cl)cc5)oc4C)CC3)CC2)c1C | 47%
Cc1ccc(C)c(NC(=O)CCn2nc(C)c3c(C)n(-c4ccccc4)nc3c2=O)c1 | 10% (active)
Cc1ccc2c(CNCCc3ccco3)c(C(=O)O)n(Cc3ccc(F)cc3)c2c1 | 66%
COc1cccc(NC(=O)N(Cc2c[nH]c3ccccc23)C2CCCCC2)c1 | 71%
CCc1c(CN2CCN(c3ccc(F)cc3)CC2)csc1C | 75%
COc1ccc(OC)c(S(=O)(=O)N2CC=C(c3c(C)n(CC(=O)N4CCCC4)c4ccccc34)CC2)c1 | 83%
Cc1cccn2c(=O)c(/C=C(\C#N)c3nc4ccccc4s3)c(Oc3ccc(Br)cc3)nc12 | 129%
COc1ccc(C(=O)Nc2nc3c(s2)CCc2cc(OC)ccc2-3)cc1 | 41%
CC1(C)N=C(SCc2ccc(Cl)cc2)c2ccccc2N1 | 143%
N#C/C(=C\c1cc(Br)c(O)c(Br)c1)c1nc2ccccc2c(=O)[nH]1 | 94%
COc1ccc(C2Nc3ccccc3-n3c(-c4ccccc4)c4c(=O)n(C)c(=O)n(C)c4c32)cc1 (centres undefined) | -3% (active)
O=C(NCCc1ccccc1)C1CCN(c2ncnc3c2nc2n3CCCCC2)CC1 | -4% (active)
Cc1onc(-c2ccccc2Cl)c1C(=O)Oc1ccc(Br)cc1 | 4% (active)
Cc1nc2ccccc2c(=O)n1CC(C)C | 106%
Cc1c(Cl)cccc1-n1ncc(C(=O)NC2CCCC2)c1C1CCN(C(=O)OC(C)(C)C)CC1 | 66%
CSc1cccc(NC(=O)c2cccc(N3CCCS3(=O)=O)c2)c1 | 115%
